Assay outcomes (PubChem)
Most compounds without a hit are left out; they make up all but 3.3% or so of the library.
Rpn11 inh – Rpn11 (PSMD14) deubiquitinase inhibitors, primary screen, biochemical, fluorescence polarization, uHTS; inhibition, % at 20 µM; human 26S proteasome, Ub4-pepOG fluorescence polarization; 20S core pre-blocked with epoxomicin; hit rate 0.59% among 360,000;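 active means inhibition at 20 µM, scaled to each plate's controls, above about 33%, limit read from the data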
Target sequence (O00487 whole entry, looked up): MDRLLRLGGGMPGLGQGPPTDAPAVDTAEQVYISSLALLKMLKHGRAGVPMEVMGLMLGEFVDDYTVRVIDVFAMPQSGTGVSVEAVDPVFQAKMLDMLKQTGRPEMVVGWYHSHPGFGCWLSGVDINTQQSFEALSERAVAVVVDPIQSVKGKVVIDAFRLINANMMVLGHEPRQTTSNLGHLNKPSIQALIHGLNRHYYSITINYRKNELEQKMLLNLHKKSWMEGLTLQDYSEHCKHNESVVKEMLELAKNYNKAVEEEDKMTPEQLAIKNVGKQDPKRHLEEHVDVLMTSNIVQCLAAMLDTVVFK
CendR NRP1 mod – modulators of CendR peptide binding to NRP-1, primary screen, biochemical, fluorescence polarization, uHTS; AID 602438, 2012; inhibition, % at 25 µM; Neuropilin-1 (Homo sapiens), O14786; hit rate 0.85% among 360,000; FAM-RPARPAR peptide binding to NRP-1;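 active means inhibition or corrected inhibition above about 18%, plus a signal ratio from 0.5 to 1.5, limit read from the data, passing the limit was not always enough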
PHOSPHO1 inh – PubChem AID 1565; inhibition, % at 13.3 µM; hit rate 1.1% among 290,000; recombinant PHOSPHO1, absorbance phosphatase assay; Phosphoethanolamine/phosphocholine phosphatase (Homo sapiens), Q8TCT1; in the data active means inhibition above about 60%
Target sequence (Q8TCT1 whole entry, looked up): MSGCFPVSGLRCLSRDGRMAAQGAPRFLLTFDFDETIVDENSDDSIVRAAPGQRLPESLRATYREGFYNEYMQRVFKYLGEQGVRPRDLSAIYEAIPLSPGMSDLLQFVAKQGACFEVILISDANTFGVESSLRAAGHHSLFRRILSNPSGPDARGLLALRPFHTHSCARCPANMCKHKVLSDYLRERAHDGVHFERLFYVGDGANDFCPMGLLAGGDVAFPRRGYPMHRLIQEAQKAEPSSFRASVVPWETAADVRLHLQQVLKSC
Fh CTSL1 inh – Fasciola hepatica cathepsin L1 inhibitors, primary screen, counter-screen for PFM18AAP inhibitor project, biochemical, QFRET, fluorogenic peptide substrate | AID 1906, 2009 | inhibition, % at 5.96 µM | hit rate 0.49% among 300,000 | recombinant F. hepatica cathepsin L1, Z-Leu-Arg-MCA fluorescence;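 active means inhibition above the mean of all tested compounds plus 3 SD, set per screening campaign, cut at about 17% in these data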
TPT1 inhibitor – Candida albicans TPT1 enzyme inhibitors, primary screen, biochemical, fluorescence polarization. tRNA 2'-phosphotransferase TPT1 (Candida albicans SC5314). recombinant caTPT1, FP RNA substrate dephosphorylation. inhibition, % at 5 µM. hit rate 0.81% among 300,000;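 active means inhibition above the mean of all tested compounds plus 3 SD, set per screening campaign, cut at about 24% in these data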
HNF4A DNA FP – change in binding of human HNF4A to DNA, primary screen, biochemical, fluorescence polarization, FITC-DNA | AID 1224865, 2016 | Hepatocyte nuclear factor 4-alpha (Homo sapiens), P41235 | activity change, % at 10 µM | hit rate 0.3% among 360,000 | 1 h; in the data active means activity change above about 30%, passing the limit was not always enough
TPT1 inh confirm – Candida albicans TPT1 inhibitors, confirmation, biochemical, fluorescence polarization, triplicate; shares compounds with TPT1 inhibitor; recombinant caTPT1, RNase T1 coupled; inhibition, % at 5 µM; hit rate 74% among 2,400; AID 2149, 2009;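 active means inhibition above the primary screen limit, the mean inhibition of all tested compounds plus 3 SD, cut at about 25% in these data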
RNase T1 counter – RNase T1 inhibitors, counter-screen for TPT1 inhibitor project, biochemical, fluorescence polarization; shares compounds with TPT1 inhibitor; RNase T1 cleavage, 1536-well; inhibition, % at 5 µM; hit rate 83% among 2,400; AID 2153, 2009;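 active means inhibition above the solvent-only control well mean plus 3 SD, limit set per screening run, cut at about 23% in these data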;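 further: inhibitors block cleavage so intact labeled substrate keeps polarization high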
Of the large screens only hits and unclear results are named; the others gave an inactive call (follow-up assays come after a bar, where shown).

CCN(CC)c1ccc(/C=C2\CCC(/C=N/NC(=O)c3ccc(=O)n(C)c3)=C2N2CCOCC2)cc1	TPT1 inhibitor 116.6 (not shown: Rpn11 inh) | TPT1 inh confirm 112.9 | RNase T1 counter 111.6
Cn1cc(/C=C/C(=O)c2ccccc2)c2ccccc21	TPT1 inhibitor 33.7 | TPT1 inh confirm 38.0 | RNase T1 counter 45.2
O=C(CCN1C(=O)/C(=C\C=C\c2ccccc2)SC1=S)Nc1ccc(C(=O)O)cc1	none
Cc1cc(C(=O)c2ccccc2)cc(C)c1O	none (no result: PHOSPHO1 inh, Fh CTSL1 inh, TPT1 inhibitor)
N#Cc1ccc(-c2ccco2)nc1SCC(=O)c1ccc(Cl)cc1	Rpn11 inh 47.7, TPT1 inhibitor 98.9 | TPT1 inh confirm 62.3 | RNase T1 counter 67.3
CCN(CC)C(=O)c1ccc(/C=C/c2c[nH]c3ccccc23)[n+](C)c1	TPT1 inhibitor 102.6 (not shown: Rpn11 inh) | TPT1 inh confirm 109.8 | RNase T1 counter 111.7
COc1ccc(OC)c2sc(NC(=O)c3ccc(S(=O)(=O)N(C)C)cc3)nc12	none
O=C(NN1C(=O)/C(=C/c2ccc(O)cc2)SC1=S)c1ccccc1O	TPT1 inhibitor 54.6, HNF4A DNA FP 105.7 (not shown: Rpn11 inh) | TPT1 inh confirm 64.9 | RNase T1 counter 71.8
COc1cc(/C=C2\SC(=S)N(NC(=O)c3ccccc3O)C2=O)ccc1O	TPT1 inhibitor 30.8, HNF4A DNA FP 41.2 (not shown: Rpn11 inh) | TPT1 inh confirm 34.2 | RNase T1 counter 46.9
CC(=O)N(C)c1ccc(N=NC2C(=O)N(C(N)=S)N=C2C)cc1 (centres undefined)	none
Cc1cc2c(Nc3ccc(C(=O)O)cc3)ncnc2s1	none
O=C(O)CC/C(=N\Nc1ccc([N+](=O)[O-])cc1)c1ccccc1	TPT1 inhibitor 34 | TPT1 inh confirm 46 | RNase T1 counter 59
COc1ccc(CN2CC(C(=O)N3CCOCC3)CC2=O)cc1 (centres undefined)	none
COc1ccccc1N=C1SCC(=O)N1c1ccccc1OC	none
CCn1cc2nc(SCC(=O)Nc3ccc(F)cc3F)n(Cc3ccccc3)c(=O)c2n1	none
CCN(CC)c1ccc(C=N/C(C#N)=C(\N)C#N)cc1	TPT1 inhibitor 82.6 (not shown: Rpn11 inh) | TPT1 inh confirm 116.4 | RNase T1 counter 121.0
CN(C)c1ccc(NC(=O)CSc2n[nH]c(-c3ccncc3)n2)cc1	none (no result: PHOSPHO1 inh, Fh CTSL1 inh, TPT1 inhibitor)
CC(C)(C)NC(=O)Cn1c(=O)c(=O)n(Cc2ccccc2)c2ccc(Cl)cc21	none
COC(=O)[C@H](NC(=O)c1cc(-c2ccccc2)sc1N)C(C)C	none (no result: Rpn11 inh, PHOSPHO1 inh, Fh CTSL1 inh, TPT1 inhibitor)
Cc1ccc(N2C(=O)CS/C2=C(\C(Cl)=C(Cl)Cl)[N+](=O)[O-])cc1	PHOSPHO1 inh 79.9, TPT1 inhibitor 93.3 | TPT1 inh confirm 43.0 | RNase T1 counter 50.8
O=C(Nc1ccccc1-c1nnc(SCc2ccccc2)o1)c1ccccc1	none
Cc1cc(C)nc(NN2C(=O)/C(=C/c3ccc(O)cc3)SC2=S)n1	TPT1 inhibitor 57.8, HNF4A DNA FP 93.8 (not shown: Rpn11 inh) | TPT1 inh confirm 68.3 | RNase T1 counter 71.4
COc1nn(-c2nc(-c3ccccc3)cc(C(F)(F)F)n2)cc1[N+](=O)[O-]	TPT1 inhibitor 54.5 | TPT1 inh confirm inactive | RNase T1 counter inactive
Cc1ccc(S(=O)(=O)NNc2nnc(C)c(=O)[nH]2)cc1	TPT1 inhibitor 51 | TPT1 inh confirm inactive | RNase T1 counter inactive
COc1ccc(C(=O)NC(=S)N2CC(C)OC(C)C2)cc1 (centres undefined)	none
O=C(NCc1ccccc1)N1CCN(CCO)CC1	none (no result: PHOSPHO1 inh)
Oc1sc(C=Nc2ccc(F)cc2)c2ccccc12	PHOSPHO1 inh 65, TPT1 inhibitor 128, HNF4A DNA FP 36 (not shown: Rpn11 inh) | TPT1 inh confirm 110 | RNase T1 counter 109
CN(C)c1ccc(/C=C(\NC(=O)c2ccccc2)C(=O)NCc2cccnc2)cc1	TPT1 inhibitor 51 | TPT1 inh confirm 68 | RNase T1 counter 84
Cc1sc2nc(COC(=O)c3cccc(S(=O)(=O)N(C)c4ccccc4)c3)[nH]c(=O)c2c1C	TPT1 inhibitor 51.7 (not shown: Rpn11 inh) | TPT1 inh confirm 44.8 | RNase T1 counter 55.2
CCN(CC)c1ccc(C=C(c2nnnn2-c2ccc(C)cc2)c2nnnn2-c2ccc(C)cc2)cc1	TPT1 inhibitor 77 (not shown: Rpn11 inh) | TPT1 inh confirm 73 | RNase T1 counter 85
CC(SCC(=O)NC(C)C1CC2CCC1C2)C(=O)O (centres undefined)	none
Cc1ccccc1NC(=O)c1c(C)[nH]c(=S)c(C#N)c1-c1ccc(Cl)cc1	TPT1 inhibitor 30.1 | TPT1 inh confirm inactive | RNase T1 counter 22.3
c1ccc(-c2nnc(CSc3nnc(-c4ccncc4)n3Cc3ccco3)o2)cc1	none
O=C1Nc2ccccc2C12OCCCO2	none
Cc1ccc(S(=O)(=O)NCCNC(=O)c2ccccc2)cc1	none
Nc1c(C(=O)O)sc2nc3c(cc12)CCCC3	none
COc1ccc(N2CCN(C(=O)c3ccc4c(c3)NC(=O)C(CSCc3ccc(C)cc3)N4)CC2)cc1 (centres undefined)	TPT1 inhibitor 92.3 (no result: Rpn11 inh, CendR NRP1 mod, HNF4A DNA FP) | TPT1 inh confirm inactive | RNase T1 counter 34.2
NC(=O)c1c(NC(=O)c2c(F)cccc2F)sc2c1CCN(Cc1ccccc1)C2	TPT1 inhibitor 36.4 | TPT1 inh confirm inactive | RNase T1 counter 23.2
CN(C)c1ccc(/C=C(\NC(=O)c2ccccc2)C(=O)N/N=C/c2ccc(C(=O)O)cc2)cc1	TPT1 inhibitor 33 | TPT1 inh confirm inactive | RNase T1 counter 29
CCCCN(C(=O)c1cc(S(=O)(=O)N2CCCCC2)ccc1Cl)c1c(N)n(CCC)c(=O)[nH]c1=O	none (no result: PHOSPHO1 inh, Fh CTSL1 inh, TPT1 inhibitor)
O=C(COc1coc(CN2CCc3ccccc32)cc1=O)NCCc1ccccc1	none (no result: PHOSPHO1 inh)
COC(=O)C1CCCN1S(=O)(=O)c1ccccc1NC(=O)c1cc(OC)c(OC)c(OC)c1 (centres undefined)	none
